The text below walks through data of PubChem BioAssay (NCATS).

Assay [1] is described as follows: qHTS of pediatric cancer cell lines to identify multiple opportunities for drug repurposing: Primary screen for NB1643 cells (AID 1347099). Further: nearly all actives have a fitted effect of over 50% in size. The essentials:
(§1)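 Plated cells (500-1,000 per well, growth media) were allowed to settle for 5 hours, treated with compound dilutions for 48 hours, then lysed with CellTiter-Glo for 15 min at room temperature before luminescence reading.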
(In general: qHTS replaces the single test concentration by a dilution series.)

Assay [2] is described as follows: qHTS of pediatric cancer cell lines to identify multiple opportunities for drug repurposing: Primary screen for OHS-50 cells (AID 1347103). Further: nearly all actives have a fitted effect of over 40% in size. An outline of the steps: (§2)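 Cells (500-1,000/well) rested 5 h, then received compounds for 48 h; metabolically active cells were measured by CellTiter-Glo luminescence. Final concentrations spanned up to 46 µM (MIPE, 11-point) or 0.59 nM-46 µM (NPC, 8-point) in primary screens, 11-point in follow-ups.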

Assay [3] in a line: qHTS of pediatric cancer cell lines to identify multiple opportunities for drug repurposing: Primary screen for control Hh wild type fibroblast cells (AID 1347106). Further: nearly all actives have a fitted effect of over 55% in size. An outline of the steps: (§3)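 Viability after 48 h compound treatment at 37C, 500-1,000 cells/well, read as ATP luminescence with CellTiter-Glo. Primary screens used 11-point (MIPE, 0.78 nM-46 µM) or 8-point (NPC, 0.59 nM-46 µM) final concentrations; follow-up screens used 11-point dilutions.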

Assay [4] in a line: qHTS of pediatric cancer cell lines to identify multiple opportunities for drug repurposing: Primary screen for MG 63 (6-TG R) cells (AID 1347105). Further: nearly all actives have a fitted effect of over 50% in size. An outline of the steps: as §1
Assay [5] can be described thus: qHTS of pediatric cancer cell lines to identify multiple opportunities for drug repurposing: Primary screen for LAN-5 cells (AID 1347100). An outline of the steps:
as §3

A short description of assay [6]: qHTS of pediatric cancer cell lines to identify multiple opportunities for drug repurposing: Primary screen for Rh18 cells (AID 1347102). Further: nearly all actives have a fitted effect of over 65% in size. The essentials: as §3
Assay [7] is described as follows: qHTS of pediatric cancer cell lines to identify multiple opportunities for drug repurposing: Primary screen for BT-12 cells (AID 1347101). Further: nearly all actives have a fitted effect of over 25% in size. The essentials: as §2
Assay [8] is described as follows: qHTS of pediatric cancer cell lines to identify multiple opportunities for drug repurposing: Primary screen for RD cells (AID 1347104). Further: nearly all actives have a fitted effect of over 55% in size. An outline of the steps:
as §1

Results filed as inconclusive are left out. Activity calls are given as the source filed them. The call rests on the fitted dose curve; in most records, active means well fitted curve in the direction sought with a large enough effect; inconclusive means small, poorly fitted or top-dose-only effect, or another doubt; inactive means no such curve, though single readings can be large; an effect the other way counts as inactive or inconclusive.
Potency means the concentration at half of the fitted maximal effect.

Turning to `N#CC1(c2cccc(C(=O)Nc3cc(Oc4ccc5nc(NC(=O)C6CC6)sc5n4)ccc3F)c2Cl)CC1`, the Potency result in assay [1] and in assay [3] was “inactive” each time. For the same molecule, the Potency in assay [2] was 19.3 µM (active).

With `CCOC(=O)N1c2ccc(C(F)(F)F)cc2[C@@H](N(Cc2cc(C(F)(F)F)cc(C(F)(F)F)c2)C(=O)OC)C[C@H]1CC`, the Potency entry in assay [1], in assay [4] and in assay [3] was “inactive” throughout. Further, the Potency in assay [2] is 15.3 µM (active).

On to `CNC(=O)[C@H](Cc1ccccc1)NC(=O)[C@H](CC(C)C)[C@H](CSc1cccs1)C(=O)NO`, for which the Potency entry in assay [5], in assay [6], in assay [4] and in assay [3] was “inactive” each time.

Regarding `CCOC(=O)c1c(CSc2ccccc2)n(C)c2cc(Br)c(O)c(CN(C)C)c12`, in assay [2], the Potency is 27.3 µM (active). In addition, the Potency result in assay [4] and in assay [3] was “inactive” each time.

On to `CCCCCCOC(=O)N=C(N)c1ccc(NCc2nc3cc(C(=O)N(CCC(=O)OCC)c4ccccn4)ccc3n2C)cc1`, for which the Potency in assay [5] is 23.5 µM (active). Further, the Potency result in assay [4] and in assay [3] was “inactive” each time.

For the molecule `CCC[C@H](Nc1nc(-c2ccc(NC(=O)NCC)c(OC)c2)ncc1C)c1cccnc1`, the Potency in assay [5] was 0.0105 µM (active); in assay [7], 0.0109 µM (active); in assay [2], 0.0137 µM (active). Moreover, the Potency result in assay [6], in assay [4] and in assay [3] was “inactive” each time.

As to `O=C(CC12CC3CC(CC(C3)C1)C2)Nc1cccc2nc(NCCNCCO)ccc12`, the Potency in assay [1] was 13.2 µM (active); in assay [4] it was 14.8 µM (active).

Regarding `CN1CC(=O)N2C(Cc3c([nH]c4ccccc34)[C@H]2c2ccc3c(c2)OCO3)C1=O` (some centres undefined), the Potency entry in assay [5], in assay [7], in assay [6], in assay [8] and in assay [3] was “inactive” each time.

On to `COc1cccc(OC)c1-c1cc(C(=O)NC2(C(=O)O)C3CC4CC(C3)CC2C4)nn1-c1ccnc2cc(Cl)ccc12` (centres undefined), for which the Potency result in assay [5], in assay [7], in assay [6], in assay [2], in assay [4] and in assay [3] was “inactive” throughout.

Regarding `COc1cc2c(cc1OC)[C@@H]1Cc3ccc(OC)c(OC)c3CN1CC2`, the Potency in assay [5] is 10.5 µM (active). In addition, the Potency result in assay [6], in assay [8], in assay [4] and in assay [3] was “inactive” in each case.

On to `CO[C@@H]1C(N(C)C(=O)c2ccccc2)C[C@H]2O[C@]1(C)n1c3ccccc3c3c4c(c5c6ccccc6n2c5c31)C(=O)NC4=O` (some centres undefined), for which the Potency in assay [4] is 1.48 µM (active).

As to `COc1ccc(CCN(C)CCCOc2ccc(S(=O)(=O)c3[nH]c4ccccc4c3C(C)C)cc2)cc1OC`, the Potency in assay [5] is 23.5 µM (active). Also, the Potency result in assay [4] was “inactive”.

In the case of `CN(C(Cc1ccc(OS(=O)(=O)c2cccc3cnccc23)cc1)C(=O)N1CCN(c2ccccc2)CC1)S(=O)(=O)c1cccc2cnccc12` (centres undefined), the Potency in assay [2] was 13.7 µM (active); in assay [4] it was 14.8 µM (active).

As to `CC1(C)CC(=O)c2c(C(F)(F)F)nn(-c3ccc(C(N)=O)c(NC4CCC(O)CC4)c3)c2C1` (centres undefined), the Potency in assay [5] was 0.148 µM (active); in assay [6], 0.264 µM (active); in assay [2], 0.306 µM (active); in assay [8], 0.0743 µM (active).

Take `CC(C)CNc1ccnc(NCc2csc(-c3ccccc3)n2)n1`: the Potency is 14.8 µM (active) in assay [5]; 6.85 µM (active) in assay [7]; 23.5 µM (active) in assay [6]; 6.11 µM (active) in assay [2]; 29.6 µM (active) in assay [8].

As for `CC1=C(C(=O)Nc2cc3cn[nH]c3cc2F)C(c2ccc(C(F)(F)F)cc2)CC(=O)N1` (centres undefined), the Potency entry in assay [7], in assay [6], in assay [2] and in assay [3] was “inactive” each time.

For `COc1ccc2c(c1)CC[C@H]1[C@@H]2CC[C@]2(C)[C@@H](NCCCCCCN3C(=O)C=CC3=O)CC[C@H]12`, the Potency entry in assay [5], in assay [6], in assay [8], in assay [4] and in assay [3] was “inactive” throughout.

On to `Cc1csc(-c2nnc(Nc3ccc(Oc4ncccc4-c4ccnc(N)n4)cc3)c3ccccc23)c1`, for which, in assay [5], the Potency was 0.001 µM (active). Further, the Potency result in assay [6], in assay [4] and in assay [3] was “inactive” in each case.

Consider `CN1CCN(c2cccc(Nc3nc4c(-c5ccc(S(C)(=O)=O)cc5)cccn4n3)c2)CC1`, for which the Potency in assay [5] was 13.2 µM (active); in assay [6] it was 18.7 µM (active); in assay [2] it was 7.69 µM (active).

Take `O=C(c1ccc(C=Cc2n[nH]c3ccccc23)cc1)N1CCNCC1`: the figures for the Potency in assay [5] and in assay [2] were 0.833 µM (active) and 2.17 µM (active), respectively. The Potency entry in assay [6] and in assay [3] was “inactive” each time.

On to `O=C(CCCN1CCN(c2ccc(F)cc2)CC1)NC1c2ccccc2CSc2ccccc21` (centres undefined), for which the Potency in assay [2] was 8.63 µM (active). Further, in assay [3], the Potency result is “inactive”.

In the case of `COC(=O)Nc1ccc(-c2nc(N3CCOCC3)c3cnn(C4CCN(C(=O)OC)CC4)c3n2)cc1`, the Potency in assay [7] is 0.611 µM (active); in assay [6], 6.62 µM (active); in assay [2], 0.432 µM (active); in assay [8] it was 1.66 µM (active); in assay [4], 0.469 µM (active); in assay [3] it was 0.0209 µM (active).

Turning to `CN(C)CCCNC(=O)c1ccc(-c2cc(O)c3ncccc3c2)cc1`, the Potency entry in assay [5], in assay [6] and in assay [4] was “inactive” throughout.

For `CN(C)c1ccccc1CN1CCCN(Cc2ccccc2N(C)C)C1c1ccncc1`, the Potency in assay [2] was 27.3 µM (active); in assay [8] it was 26.4 µM (active). Also, the Potency result in assay [4] was “inactive”.

Turning to `Cc1cc(C(C)Nc2ccccc2)c2nc(N3CCOCC3)cc(=O)n2c1` (centres undefined), the Potency entry in assay [7] is “inactive”. Also, the Potency in assay [2] was 24.3 µM (active).

As for `CNc1nc(-c2ccc3c(N)n[nH]c3c2)cc(N2C[C@@H](C(=O)NC3CCCCC3)CC[C@@H]2C)n1`, the Potency in assay [5] is 26.4 µM (active); in assay [8], 20.9 µM (active); in assay [4], 3.72 µM (active). For the same molecule, in assay [3], the Potency result was “inactive”.

Consider `CCCC1OC2C[C@@H]3[C@H]4CCC5=CC(=O)C=C[C@]5(C)[C@H]4C(O)C[C@]3(C)[C@]2(C(=O)CO)O1` (some centres undefined), for which the Potency in assay [1] was 20.9 µM (active). For the same molecule, the Potency result in assay [8], in assay [4] and in assay [3] was “inactive” in each case.

As for `O=S(=O)(O)c1ccc2cc(N=Nc3cc(S(=O)(=O)O)c4cccnc4c3O)ccc2c1`, the Potency entry in assay [5] and in assay [3] was “inactive” each time.

On to `CCCCc1ccc(NS(=O)(=O)c2ccc(C)c(C(=O)N3CCN(c4cccc(C)c4C)CC3)c2)cc1`, for which the Potency in assay [1] was 23.5 µM (active); in assay [8], 33.2 µM (active). For the same molecule, the Potency result in assay [3] was “inactive”.
